HSF1 inh = HSF1 inhibitors in luciferase reporter cells, primary screen, cell-based, NIH3T3, luminescence; NIH3T3-HGL HSE-luciferase, MG132-induced, luminescence 8 h; stronger effect = lower value; activity change, negative = inhibition, % at 7.5 µM (by protocol); actives 0.77% (n = 300,000); AID 2098, 2009;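 active means more than half of replicate wells show activity change below -50%, luminescence cut by over half; inconclusive means some wells, but at most half, below -50%; inactive means no replicate well below -50%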;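 further: luciferase reports HSF-1 transcriptional activity via heat shock element; 0% = median of DMSO wells and -100% = zero luminescence signal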
MITF TRPM1 HTS = activators of MITF-driven TRPM1 promoter reporter, primary screen, cell-based, SK-MEL-5, luciferase, single point. activation, % at 12.5 µM. actives 0.75% (n = 300,000). AID 588334, 2011. SK-MEL-5 TRPM1-promoter luciferase, 24 h; % of positive control, neutral wells = 0;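 active means mean activation of at least 80% with every replicate also reaching 80%; inconclusive means mean reaches 80% but some replicate falls short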;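 further: 0% = neutral control wells and 100% = parthenolide positive control wells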
HSF-1 act = HSF-1 activators, primary screen, NIH3T3-HGL cells, MG132 stress, luminescence, single point | NIH3T3-HGL HSF-1 luciferase reporter, 8 h; 100% = twice DMSO control signal | activation, % at 9 µM | actives 1.7% (n = 300,000);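 active means mean replicate activation of at least 50% with a set share of replicates each reaching 50%; inconclusive means only one of those two conditions met; inactive means mean below 50% and too few replicates reaching it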;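 further: 0% = median of the neutral control wells and 100% = twice that signal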
esBAF inh = Bmi1 luciferase reporter increase in mESCs, primary screen, esBAF inhibitor project, mouse ES cells, Bmi1 luciferase knock-in, single point | 24 h; 100% = twice the neutral-well signal | actives 2% (n = 350,000) | reporter increase, % at 12.5 µM; in the data active means activation above about 40%; inconclusive means no clear call, values can overlap the other calls;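 further: 0% = median of the plate's neutral control wells and 100% = double that signal; a rise in the Bmi1 reporter signal indicates esBAF inhibition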
Wnt act = Wnt/beta-catenin pathway activators, primary screen, cell-based, plate reader, single point; Wnt/beta-catenin reporter cell assay, activator; activation, % at 9.35 µM; actives 1.2% (n = 300,000); in the data active means activation above about 30%, passing the limit was not always enough; inconclusive means no clear call, values can overlap the other calls;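 further: 0% = neutral control wells and 100% = positive control wells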
An asterisk follows results filed as active. Only some compounds are listed: those with a hit (about 3.9% of all), similar ones and a draw of the others.

Cc1ccc(CN2CCN(Cc3cccc(OCCO)c3)CC2CCO)o1 (centres undefined) was read as HSF1 inh -86.2*, MITF TRPM1 HTS -1.1, HSF-1 act -88.5 and Wnt act -1.3.
O=C(CSC1=NNC(c2ccccn2)S1)Nc1ccccc1 (centres undefined) was read as HSF1 inh -62.1*, HSF-1 act -67.3 and Wnt act -1.2.
For CN1CCN(C(=O)C[C@H]2CC[C@@H]3[C@H](COC[C@@H](O)CN3C(=O)Nc3ccc(F)cc3)O2)CC1 the results were esBAF inh -0.4.
For C[C@@H]1CN([C@H](C)CO)C(=O)c2cc(/C=C/c3ccccc3)cnc2O[C@H]1CN(C)S(=O)(=O)c1ccccc1 the results were esBAF inh 4.8.
Screening Cc1cc(C)cc(NC(=O)c2sc3nc(C)cc(C)c3c2N)c1 returned HSF1 inh 3.1, MITF TRPM1 HTS 62.9, HSF-1 act 4.0, esBAF inh 69.6* and Wnt act 10.8.
For O=C(/C=C/c1cc([N+](=O)[O-])ccc1OC(F)F)Nc1cccc([N+](=O)[O-])c1 the results were HSF1 inh -73.2*, MITF TRPM1 HTS -4.0, HSF-1 act -79.1 and Wnt act -1.3.
`COC(=O)c1ccc(N2OC3(C)C=CC2CC3)cc1` (centres undefined) gave HSF1 inh 4.9, MITF TRPM1 HTS 58.3, HSF-1 act 6.4, esBAF inh 63.4* and Wnt act 12.9.
Cc1oc(C(C)(C)C)cc1C(=O)Nc1ccc(C(=O)O)cc1 was read as HSF1 inh -6.6, MITF TRPM1 HTS 67.8, HSF-1 act -1.0 and esBAF inh 76.1*.
`O=C(Nc1ccc(F)cc1Cl)c1ccc2c(=O)n3c(nc2c1)CCCCC3` gave HSF1 inh 2.7, MITF TRPM1 HTS 55.3 and HSF-1 act 34.0.
Screening Cn1c(=O)c2c(ncn2CC(=O)N/N=C/C(Br)=C/c2ccccc2)n(C)c1=O returned HSF1 inh 14.0, MITF TRPM1 HTS 8.3 and HSF-1 act 33.2.
For Cc1ccc2c(c1)Sc1c(ccc3ccccc13)N2 the results were HSF1 inh 39.3, MITF TRPM1 HTS 7.7, HSF-1 act 46.0, esBAF inh 51.2* and Wnt act 46.3*.
Screening Cc1ccc(Nc2c(-c3ccco3)nc3ccccn23)cc1 returned HSF1 inh 23.3, MITF TRPM1 HTS -5.7, HSF-1 act 42.8 and Wnt act -2.8.
Screening COc1ccc(N(C)C(=O)CCC(=O)Nc2ccc3nc(N4CCOCC4)cc(C)c3c2)c(OC)c1 returned HSF1 inh 6.4, MITF TRPM1 HTS -8.3, HSF-1 act 5.8 and esBAF inh -2.3.
COCc1cc(CN2CCCC(C(=O)Nc3ccc(-c4ccco4)cc3)C2)ccc1OC (centres undefined) was read as HSF1 inh 19.3, MITF TRPM1 HTS 14.1, HSF-1 act 63.9*, esBAF inh -2.2 and Wnt act -4.2.
Screening Cc1ccc(-c2ocnc2C(=O)Nc2ccccc2C(=O)N2CCCC2)cc1 returned HSF1 inh -4.5, HSF-1 act -4.2, esBAF inh -9.0 and Wnt act -3.1.
For C[C@@H]1CCCCO[C@H](CN(C)C)[C@H](C)CN([C@H](C)CO)C(=O)c2cc(NS(=O)(=O)c3cccs3)ccc2O1 the results were esBAF inh -0.3.
Screening Cc1nn(CCOc2ccccc2)c(=O)n1-c1ccc(Cl)cc1 returned HSF1 inh 4.0, MITF TRPM1 HTS 19.3, HSF-1 act 2.7, esBAF inh 38.8 and Wnt act 3.2.
CCOC(=O)C1=C(CN2CCN(C(=O)c3ccco3)CC2)NC(=O)NC1c1ccc(OC)cc1 (centres undefined) was read as HSF1 inh -88.3*, MITF TRPM1 HTS -8.0, HSF-1 act -91.4, esBAF inh -2.4 and Wnt act -3.8.
Screening CC1CCc2c(C(=O)NCc3ccccn3)csc2C1 (centres undefined) returned HSF1 inh 12.8, MITF TRPM1 HTS 43.4, HSF-1 act 27.3 and Wnt act 15.1.
COc1ccc(C)cc1Cn1nnc2ccccc21 was read as HSF1 inh 2.3, MITF TRPM1 HTS -3.4, HSF-1 act 11.4, esBAF inh 6.2 and Wnt act 1.8.
For Cc1cccc(/C(N)=N/OC(=O)c2ccc(Br)o2)c1 the results were HSF1 inh 27.2, MITF TRPM1 HTS 57.8, HSF-1 act 47.0 and Wnt act 46.5*.
For CN(C)C(=O)C[C@@H]1CC[C@H]2[C@@H](COc3ccc(NS(=O)(=O)c4cccc(F)c4)cc3C(=O)N2C)O1 the results were esBAF inh -2.9.
O=C(c1ccccn1)N(Cc1ccco1)C1(C(=O)NC2CCCC2)CCCCC1 was read as HSF1 inh 22.7, HSF-1 act 61.1*, esBAF inh -10.9 and Wnt act -0.1.
Screening COc1cccc(S(=O)(=O)N2CC[C@H]3[C@@H](CO)N(C)c4ccc(C#Cc5cccnc5)cc4[C@H]32)c1 returned esBAF inh 1.1.
For O=C(CSc1ncn[nH]1)c1cccc([N+](=O)[O-])c1 the results were HSF1 inh 77.3, MITF TRPM1 HTS 0.2, HSF-1 act 126.6* and Wnt act -4.5.
Screening Cn1c(=O)oc2cc(S(=O)(=O)N3CCCC3)ccc21 returned HSF1 inh -8.9, HSF-1 act -10.6, esBAF inh -6.0 and Wnt act -0.3.
Cc1ccc(O)c(NC(=O)Cc2ccc3ccccc3c2)c1 was read as HSF1 inh 142.0, HSF-1 act 161.2*, esBAF inh -7.5 and Wnt act -4.8.
CCOc1cc([N+](=O)[O-])cc(/C=C2/NC(=O)N(Cc3ccccc3F)C2=O)c1O was read as HSF1 inh 99.4, MITF TRPM1 HTS -10.4, HSF-1 act 134.6* and Wnt act -1.4.
For O=C(Nc1nccs1)c1c(O)c2c([nH]c1=O)CCCC2 the results were MITF TRPM1 HTS 49.6, esBAF inh inconclusive and Wnt act 49.8*.
Screening N/C(=N\OC(=O)c1ccc2c(c1)OCO2)c1cccc([N+](=O)[O-])c1 returned HSF1 inh 50.4, MITF TRPM1 HTS 32.5, HSF-1 act 58.6* and Wnt act 9.5.
`CCOC(=O)C1=C(C)NC2=C(C(=O)CC(C)(C)C2)C1c1ccc(O)c(OCC)c1` (centres undefined) gave MITF TRPM1 HTS 2.6, esBAF inh -11.0 and Wnt act -1.0.
C[C@@H]1CN([C@H](C)CO)C(=O)c2cc(NC(=O)Nc3ccccc3)ccc2O[C@H]1CN(C)Cc1ccc(C(=O)O)cc1 was read as esBAF inh 0.1.
`N/C(=N\OC(=O)c1cccs1)c1cccc([N+](=O)[O-])c1` gave HSF1 inh 46.7, MITF TRPM1 HTS 44.9, HSF-1 act inconclusive, esBAF inh 74.9* and Wnt act 12.8.
c1ccc(Oc2cccc(OCCCCSc3ncccn3)c2)cc1 was read as HSF1 inh -3.5, MITF TRPM1 HTS 4.0, HSF-1 act -5.8, esBAF inh -2.6 and Wnt act -2.0.
For O=C1NCCN/C1=C\C(=O)c1ccccc1 the results were HSF1 inh -6.0, MITF TRPM1 HTS 13.4, HSF-1 act -2.1, esBAF inh 18.5 and Wnt act -0.2.
COc1ccc(-c2cc3nc(C)n(N)c(=O)c3s2)cc1 was read as HSF1 inh -70.4*, HSF-1 act -72.1 and Wnt act -11.1.
